The list is not random: actives were taken first. Their share in the collection is about 7.5%.
NPC1 prom act: qHTS Assay for NPC1 Promoter Activators; Huh7 NPC1 promoter luciferase reporter, 24 h; Potency, µM (doses to about 9.22 µM), for the others: at the top dose activation, usual class: activators; 2.4% of 320,000 active; note: % of control where 0% means no effect; nearly all actives have a fitted effect of over 60% in size
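Readout is luciferase luminescence, reflecting NPC1 promoter activation in stably transfected Huh7 cells after 24 h compound exposure at 37 °C in reduced-serum medium with 10% FBS.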
ELG1 genotoxic: qHTS screen for small molecules that induce genotoxicity in human embryonic kidney (HEK293T) cells expressing luciferase-tagged ELG1. HEK293T ELG1-luciferase reporter, luminescence, 16 h. Potency, µM (doses to about 46 µM), inactives show at the highest dose activity change, positive = activation, most hits filed as activators. 1.3% of 330,000 active. AID 504466, 2011; note: % of control where 0% means no effect; nearly all actives have a fitted effect of over 60% in size
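ELG1-luciferase HEK293T cells, 2,000/well; compound pinned in; 16 hr, 37 °C, 5% CO2; ONE-Glo, 30 min RT; luminescence on CCD imager.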
Luc counter: Counterscreen for Luciferase (Kinase-Glo TM) Inhibition | Potency, µM (doses to about 38.3 µM), without a hit: at the top dose activity change, negative = inhibition, most hits filed as inhibitors | Kinase-Glo luciferase, ATP luminescence, 8 min | 0.28% of 200,000 active | Luciferin 4-monooxygenase (Photuris pensylvanica), Q27757; note: % is set by controls: 0 for no effect and ±100 for the full control effect; nearly all actives have a fitted effect of over 60% in size
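Kinase-Glo luciferase light output from ATP and luciferin was measured with 10 uM ATP, within the enzyme's linear range. Buffer: 50 mM imidazole pH 7.2, 50 mM KCl, 7 mM MgCl2, 0.01% Tween 20, 0.05% BSA; luminescence read after 8 min at ambient temperature.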
FLuc modulator: qHTS profiling assay for firefly luciferase inhibitor/activator using purifed enzyme and Km concentrations of substrates (counterscreen for miR-21 project); purified FLuc, Km substrates, luminescence inhibition; 6.9% of 360,000 active; Potency, µM (top dose mostly 57.5 µM), inactives show top-dose activity change, negative = inhibition, hits mostly inhibitors; Luciferin 4-monooxygenase (Photinus pyralis), P08659;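 note: plate controls were vehicle for no effect and reference inhibitor for full effect; nearly all actives have a fitted effect of over 55% in size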
Target sequence (P08659 whole entry, looked up): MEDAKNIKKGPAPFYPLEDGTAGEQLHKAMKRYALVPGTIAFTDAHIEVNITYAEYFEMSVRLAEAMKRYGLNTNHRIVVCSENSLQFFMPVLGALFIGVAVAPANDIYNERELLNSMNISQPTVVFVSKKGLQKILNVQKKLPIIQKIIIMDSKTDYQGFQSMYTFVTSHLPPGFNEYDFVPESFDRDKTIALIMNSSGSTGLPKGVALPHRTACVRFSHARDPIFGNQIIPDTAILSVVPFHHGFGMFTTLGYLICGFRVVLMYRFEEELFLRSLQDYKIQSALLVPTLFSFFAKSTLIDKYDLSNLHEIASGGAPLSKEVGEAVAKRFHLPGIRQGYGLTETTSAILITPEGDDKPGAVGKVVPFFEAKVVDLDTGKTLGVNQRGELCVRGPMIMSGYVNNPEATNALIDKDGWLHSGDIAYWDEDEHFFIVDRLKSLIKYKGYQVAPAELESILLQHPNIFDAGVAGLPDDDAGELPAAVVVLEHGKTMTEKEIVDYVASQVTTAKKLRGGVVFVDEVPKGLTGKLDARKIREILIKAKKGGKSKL
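Purified P. pyralis luciferase (10nM final) with 10uM D-luciferin and 10uM ATP (Km levels) in 50mM Tris acetate pH 7.5, 10mM Mg acetate, 0.01% Tween-20, 0.05% BSA; qHTS 6-point titration, ~60 µM downward; luminescence read.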
Rab9 promoter act: qHTS Assay for Rab9 Promoter Activators; Huh7 Rab9 promoter-luciferase reporter, luminescence, 24 h; Potency, µM (highest dose often 9.22 µM), for the others: at the top dose activation, negative = inhibition, actives largely listed as activators; 2.8% of 320,000 active; AID 485297, 2010; note: % of control where 0% means no effect; nearly all actives have a fitted effect of over 60% in size
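Steps: seed 1500 Huh7 Rab9-luc cells per well, rest 2 h at 37 °C; add compound in DMSO; incubate 24 h; add luciferase reagent, 10 min ambient; read luminescence.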
SMN2 splice up: qHTS Assay for Enhancers of SMN2 Splice Variant Expression; HEK293 SMN2-luciferase splicing reporter, luminescence, 30-36 h; Potency, µM (series often up to 46.1 µM), for the others: at the highest dose activity change, positive = activation, hits mostly activators; 2.8% of 210,000 active; AID 1458, 2008; note: % of control where 0% means no effect; nearly all actives have a fitted effect of over 55% in size
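HEK293 cells carry an SMN2 minigene-luciferase reporter in which exon 7 inclusion puts luciferase in frame. Cells were seeded at 2000 cells/well, attached for 10-12 hours, then exposed to compounds for 30-36 hours at 37C before ONE-Glo luminescence.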
* hit, by the source's call; ? = inconclusive; / = no result given; ! = a repeat was not active; [ ] = another dose, or the depositor's remark. Calls come from the whole dose curve; as a rule, active = well fitted curve in the direction sought with a large enough effect; inconclusive = small, poorly fitted or top-dose-only effect, or another doubt; inactive = no such curve, though single readings can be large; an effect the other way counts as inactive or inconclusive. Potency is the fitted concentration of half-maximal effect.

SMILES | NPC1 prom act | ELG1 genotoxic | Luc counter | FLuc modulator | Rab9 promoter act | SMN2 splice up
Cc1ccc(C2=C/C(=C/c3cccnc3)C(=O)O2)c(C)c1 | -3% | 1% | -1% | 6µM* | 1% | 9%
Cc1cccc(N/N=C/c2ccccc2O)c1 | ? | ? | -2% | 6µM* | 4µM* | 11µM*
O=C(Nc1cccnc1)c1ccc(Cl)c(S(=O)(=O)N2CCCCC2)c1 | 0% | -1% | / | 2% | -3% | /
CCOc1ccccc1NC(=O)CSc1nnc(NC(=O)c2ccco2)s1 | -1% | 4% | / | ? | -2% | /
Cc1ccc(-c2nnn(CCOc3cccc(Br)c3)n2)cc1 | 0% | 5% | -1% | 3% | -4% | 5%
O=C(Nc1ccc(F)cc1F)c1ccc2ncsc2c1 | 2.5µM* | 13%[9.26 µM] | / | 27µM* | 4µM* | /
CC(C)c1ccc(C2NC(=S)NC3=C2C(=O)CC(C)(C)C3)cc1 (configuration not stated) | -1% | 1% | 1% | 2% | -2% | -9%
CN(Cc1ccc(F)cc1)C(=O)CCc1nnc(-c2ccccc2)o1 | ? | ? | 0% | 17µM* | ? | /
COc1ccc(N(CC(=O)NCCSc2ccccn2)S(C)(=O)=O)cc1 | 0% | 4% | 0% | 6% | -4% | -6%
Cc1ccc(C(=O)Nc2ncc([N+](=O)[O-])s2)cc1 | 0.032µM* | ? | / | 0.12µM* | 0.025µM* | /
Cc1nc(SCC(=O)Nc2nc3ccccc3s2)c(C#N)c(C)c1C | -26% | -12% | -3% | 2.1µM* | -48% | -102%
CNc1ccc(Br)cc(C(=O)/C=C/c2cccc(OC)c2OC)c1=O | -1% | -13% | -5% | ? | -5% | /
O=C(N/N=C/c1ccco1)c1cccc(NC(=O)c2cccc(Cl)c2)c1 | 8% | -2% | / | ? | 18% | /
N/C(=N\N=C\c1ccc(Br)o1)c1nonc1N | 2.5µM* | ? | / | 12µM* | 1.3µM* | /
CCOC(=O)Nc1cc(Br)c2c(c1)OCCO2 | 17% | 23µM* | 0% | ? | 16% | /
CCC(NC(=O)c1cc(COc2cc(C)c(Cl)c(C)c2)on1)c1ccncc1 (configuration not stated) | -6% | -6% | / | 3% | -1% | /
O=C(NCC(c1ccccc1)c1ccccc1)c1nn(-c2ccccc2F)nc1CO | / | / | / | -3% | / | -65%
CCOc1ccc(/C=C/c2nc(C#N)c(NCCCOC)o2)cc1 | -27% | 0% | / | ? | -4% | /
Cn1c(Cc2ccc3c(c2)OCO3)nnc1SCC(=O)NC1CCCC1 | -5% | 6% | -3% | -2% | 29% | 10%
O=C(OCC(=O)N1CCCC1)c1c[nH]c2ccccc12 | 9% | 5% | / | / | 22% | /
O=C(OCC(=O)N1CCOCC1)c1ccccc1O | ? | ? | / | 24µM* | 4µM* | /
Cc1cccc(NS(=O)(=O)c2nnc(NC(=O)C3CCCCC3)s2)c1 | -3% | -3% | / | 6.7µM*! | 3% | /
O=C(Nc1ccc(Cl)cc1Cl)C1=Cc2ccccc2OC1 | 1.4µM* | 2.1µM* | -4% | 1.9µM* | 1µM* | ?
CCOC(=O)N1CCN(S(=O)(=O)c2c(C(=O)N3CCCCC3)c(C)n(C)c2C)CC1 | -1% | 5% | / | 1% | 2% | /
CCOc1ccc(Cc2nc(-c3nonc3N)no2)cc1OCC | 8% | 2% | 3% | 2% | 10% | 10%
SMILES | NPC1 prom act | ELG1 genotoxic | Luc counter | FLuc modulator | Rab9 promoter act | SMN2 splice up
CCOC(=O)Nc1ccc(Oc2ccccc2)cc1 | ? | 18µM* | -2% | 13µM* | ? | 7%
COc1ccc(/C=N/NC(=O)c2nc(-c3ccccc3)cc(-c3ccccc3)n2)cc1OC | 3% | -1% | -6% | 2.4µM* | -3% | -37%
O=C(Nc1ccccc1Br)c1ccc(OC(=S)N2CCOCC2)cc1 | -7% | -4% | -2% | -6% | -2% | /
CCCN(CC(=O)Nc1ccccc1OC)C(=O)c1ccc(=O)[nH]c1 | 1% | 2% | / | 0% | 0% | /
CCOc1ccc2nc3sc(C(=O)N4CCN(C)CC4)c(N)c3cc2c1 | -3% | ? | 0% | 11µM* | 25% | 17%
Fc1ccc(-c2csc(-c3ccncc3)n2)cc1 | 23% | -8% | 1% | ? | 17% | -9%
Cc1ccc(NC(=O)/C=C/c2ccco2)nc1 | ? | 4.1µM* | -3% | 6µM* | 22% | 14µM*
Cc1[nH]c2ccc(C(=O)O)cc2c1C | 7% | 7% | 4% | -4% | 0% | 4%
CCCOC1CCCN(C(=O)CCc2nnc(-c3ccc4c(c3)OCO4)o2)C1 (configuration not stated) | ? | ? | / | ? | 3.2µM* | /
O=C1N/C(=N\N=C\c2ccc3ncccc3c2)SC1Cc1ccc(SC(F)F)cc1 (configuration not stated) | ? | ? | -3% | 0.54µM* | ? | 13µM*
O=C(COc1ccc(Br)cc1)Nc1ccc(-c2nnc(-c3ccco3)o2)cc1 | 4µM* | 13% | -1% | 1% | 2.2µM* | 8.9µM*
CCCCC(=O)Nc1c2c(nn1-c1cccc(C)c1C)CS(=O)(=O)C2 | -3% | 0% | / | 0% | -2% | /
CC(C)Oc1ccc(CNC(=O)c2cc3cccc4c3n2CC(C)S4)cc1 (configuration not stated) | / | / | / | -3% | / | /
Nc1ccc(C(=O)Nc2nc3ccccc3s2)cc1 | 0.63µM* | 0.52µM* | -6% | 0.38µM* | 0.4µM* | 1.6µM*
COc1ccc(-c2nc3ccccc3s2)cc1NC(=O)c1cccc(F)c1 | / | / | / | -18% | / | /
